Reference: PubChem BioAssay AID1508649 (National Center for Advancing Translational Sciences (NCATS), 2021)
The whole screen tested about 43,000 compounds, of which about 830 (1.9%) were called active. Another 30% or so got no clear call; they are omitted. Rule for the calls: active = clear falling dose curves in both reporters; inconclusive = both reporters move, but less clearly or upward; inactive = either reporter flat; the % is the NLuc reporter signal. Only a selection was taken, and actives are over-represented in it overall.

test: Cell-based coincidence reporter assay to measure PMP22 gene transcription in S16 Pmp22-F2sN cells - Primary screen; settings: S16 Pmp22-F2sN Schwann cells (luciferase reporters placed in the Pmp22 gene), FLuc/NLuc coincidence luminescence, 24 h; series mostly up to 57.5 µM; activity change, negative = inhibition: at the top concentration
Source text: Assay Provider: Jim Inglese Ph.D. National Center for Advancing Translational Science, National Institutes of Health, Rockville, MD CMT is a heterogeneous group of neurological disorders that affect approximately 1 in 2,500 people. In particular, the most common form of CMT, CMT1A is genetically linked to the duplication of the PMP22 gene which leads to Schwann cell overexpression, thus manifesting itself as a typical case of dose-sensitive diseases. To identify small molecule compounds that can mediate the expression of PMP22 we developed a phenotypic assay screening strategy by utilizing genome editing techniques to construct Schwann cell lines containing novel reporter technology to monitor the transcriptional or translational regulation of PMP22. For high sensitivity we use a bioluminescent reporter system embedded in the 3' UTR of the PMP22 gene (S16(c9) Pmp22-F2sN) to identify compounds that inhibit gene expression. […] We can further discriminate the effect of all transcriptionally active molecules on PMP22 translation or stability with an assay that incorporates a short NLuc peptide (HiBiT) at the C-terminus of expressed PMP22 (S16(f8) PMP22-HiBiT) allowing alpha complementation and luminescence detection of membrane-associated PMP22 protein. These assays were screened against the NCATS Sytravon Library Collection. Miniaturization of these assays to 1536-well plate format for quantitative high throughput screening (qHTS) yielded rich data sets immediately from the qHTS assay (S16(c9) Pmp22-F2sN), when compared with data from a cell viability assay (Cell TiterGlo) to identify compounds that decreased the output signals through cellular toxicity to streamline the selection process of actives for subsequent characterization using the HiBiT assay (S16(f8) PMP22-HiBiT).
Cell-based coincidence reporter assay to measure PMP22 gene transcription in S16 Pmp22-F2sN cells PROTOCOL TABLE (format as described by Inglese J, Shamu CE and Guy RK. 2007) SEQUENCE No. (e.g., 1, 2, 3, etc.); […] (e.g., Cells, Incubation, Reagent, etc.); VALUE and DESCRIPTION. 1. Cells. Add 500-1,000 cells in 4 uL in growth media (DMEM High Glucose, No Phenol Red media + 10% heat-inactivated FBS + 1% Pen/Strep supplemented media) per well into Greiner 1536-well white/solid bottom high base, TC-treated plates. 2. Compounds. Library compounds and controls added at 23nL per well, transferred by Pin Tool. 3. Incubation. Incubate plates at 37C, 5% CO2, 95% RH for 24 h. 4. Reagent. Add 3.5uL Nano-Glo Dual-Luciferase Reporter Assay System reagent 1: Lysis and FLuc reagent per well of Greiner 1536-well plates. 5. Incubation. Incubate plates at room temperature for 10 min., protect from light. 6. Detector. FLuc luminescence measured using CCD-based camera (Viewlux). 7. Reagent. Add 3.5uL Nano-Glo Dual-Luciferase Reporter Assay System reagent 2: Stop&Glo reagent per well of Greiner 1536-well plates. 8. Incubation. Incubate plates at room temperature for 10 min., protect from light. 9. Detector. NLuc luminescence measured using CCD-based camera (Viewlux). NOTES (numbers refer to Sequence numbers above; values are from representative experiments) 6. Luminescence Read #1 (FLuc): Clear filter; Exposure = 10 sec, Gain = High, Speed = Slow, Binning = 2X 9. Luminescence Read #2 (NLuc): Clear filter; Exposure = 1 sec, Gain = High, Speed = Slow, Binning = 2X REFERENCES: 1. Inglese J, Shamu CE and Guy RK, Reporting data from high throughput screening of small molecule libraries, Nature Chemical Biology, 2007, 3(8): 438-441. doi.org/10.1038/nchembio0807-438 2. Yasgar A, Shinn P, Jadhav A, Auld DS, Michael S, Zheng W, Austin CP, Inglese J and Simeonov A, Compound Management for Quantitative High-Throughput Screening. J. Assoc. Lab. Auto., 2008, 13: 79-89. doi: 10.1016/j.jala.2007.12.004
% is set by controls: 0 for no effect and ±100 for the full control effect; potency is the fitted concentration of half-maximal effect.

Row | Compound | activity change, negative = inhibition | Potency
1 | Cc1c(-c2nc(-c3ccc4c(c3)OCO4)no2)nnn1-c1ccc(Br)cc1F | -12.3% (inactive) | –
2 | CCOC(=O)c1c(C)[nH]c(C)c1S(=O)(=O)N(C)CC(=O)N1CCN(c2ccccc2)CC1 | -18.3% (inactive) | –
3 | CCOC(=O)c1cccc(NC(=O)c2cc(CN3CCCC3)on2)c1 | 4.87% (inactive) | –
4 | O=C(NCC(c1ccco1)S(=O)(=O)c1cccs1)c1ccc(F)cc1 (stereo not drawn) | -8.16% (inactive) | –
5 | Cc1ccc(-c2onc(C)c2C)cc1S(=O)(=O)Nc1ccccn1 | 1.02% (inactive) | –
6 | O=C(NCCCN1CCN(c2cccc(Cl)c2)CC1)c1nnc(Cc2ccc(F)cc2Cl)o1 | – | 18.9 µM (active)
7 | CCn1c(C(=O)Nc2cc(Cl)ccc2C)cc2sc(Cl)cc21 | -32.4% (inactive) | –
8 | O=C(CSc1oc(-c2ccco2)nc1S(=O)(=O)c1ccc(Cl)cc1)c1ccccc1 | -14.8% (inactive) | –
9 | CCOC(=O)C1=C(c2ccccc2)Nc2ncnn2C1c1ccc(Cl)cc1 (stereo not drawn) | -19.3% (inactive) | –
10 | O=C(CCc1nc(CN2CCN(S(=O)(=O)c3ccc(F)cc3)CC2)no1)N1CCCCC1 | -12.7% (inactive) | –
11 | COc1ccccc1NC(=O)CN1C(=O)c2ccccc2Sc2ccc(C(=O)N3CCCC3)cc21 | -28% (inactive) | –
12 | CC(C)S(=O)(=O)c1oc(-c2ccc(F)cc2)nc1S(=O)(=O)c1ccc(F)cc1 | – | 2.05 µM (active)
13 | CCCn1c(=N)c(C(=O)NCc2ccccc2)cc2c(=O)n3cccc(C)c3nc21 | – | 2.24 µM (active)
14 | CCC(=O)N1CCc2cc(Br)cc(S(=O)(=O)CCC(=O)N3CCN(c4ccc(F)cc4)CC3)c21 | -7.19% (inactive) | –
15 | COc1ccc(C(=O)N2CCC(c3nc4ccccc4o3)CC2)cc1 | -2.94% (inactive) | –
16 | COc1ccc(NC(C)=O)cc1NC(=O)CN1CCN(c2ccc(F)cc2)CC1 | 4.65% (inactive) | –
17 | O=S(=O)(c1ccc2nc(NCc3ccccc3Cl)ccc2c1)N1CCCCC1 | -32.7% (inactive) | –
18 | Cc1cc(N2CCN(c3cccc(C(F)(F)F)c3)CC2)n2nc(-c3ccccc3)nc2n1 | 4.74% (inactive) | –
19 | CCOC(=O)C1CCN(c2ncnc3c2c(-c2ccccc2)cn3-c2cccc(C)c2)CC1 | 29.9% (inactive) | –
20 | CCOC(=O)c1c(NC(=O)c2cc(-c3ccc(Cl)cc3)on2)sc2c1CCCC2 | -8.48% (inactive) | –
21 | Cc1ccc(Nc2nc3ccccc3nc2-n2nc(C)cc2C)c(Cl)c1 | -3.07% (inactive) | –
22 | Cc1ccc(CNC(=O)c2c(O)nc3c(C)cccn3c2=O)cc1 | 25.4% (inactive) | –
23 | CCOC(=O)c1c(C)[nH]c(CCC(=O)NCCCN2CCN(c3cccc(Cl)c3)CC2)c1C | – | 17.9 µM (active)
24 | COc1ccc(C(=O)COC(=O)CCCC(=O)Nc2cc(C(F)(F)F)ccc2Cl)cc1 | 3.27% (inactive) | –

Row | Compound | activity change, negative = inhibition | Potency
25 | Cc1nnc(SCC(=O)NCc2ccccc2Cl)c2nn(-c3ccccc3)c(C)c12 | – | 14.1 µM (active)
26 | Cc1cc(-c2ccccc2)n2nc(-c3ccccc3)cc2n1 | 24.1% (inactive) | –
27 | Cc1noc(/C=C/N(C)C)c1S(=O)(=O)N1CCCC(C(=O)Nc2cccc(F)c2)C1 (stereo not drawn) | -12.4% (inactive) | –
28 | Cc1ccc(NC(=O)C2CCCN2S(=O)(=O)c2cccc3cccnc23)c(C)c1 (stereo not drawn) | -8.58% (inactive) | –
29 | CCOC(=O)c1oc2ccc(S(=O)(=O)n3nc(-c4ccccc4OC)cc3N)cc2c1C | – | 14.4 µM (active)
30 | CCCN(CCC)CCCNC(=O)Cn1ncc2c3ccccc3n(Cc3ccccc3)c2c1=O | -19.1% (inactive) | –
31 | Cc1ccc(C)c2sc(NC(=O)c3ccc(S(=O)(=O)N4CCCC4)cc3)nc12 | -6.67% (inactive) | –
32 | Cc1cc(F)ccc1NC1(c2ccccc2)C(=O)c2ccccc2C1=O | -17.3% (inactive) | –
33 | Cc1cc(F)ccc1NS(=O)(=O)c1ccc(-n2cccn2)cc1 | – | 15 µM (active)
34 | O=C(C1COc2ccccc2O1)N(Cc1cccnc1)c1nc2c(F)cc(F)cc2s1 (stereo not drawn) | -8.93% (inactive) | –
35 | O=C(Nc1ccc2nc(SCCOc3ccccc3)sc2c1)c1ccco1 | -21.5% (inactive) | –
36 | CCOc1ccc(NC(=O)c2c(NC(=O)Cc3ccccc3)sc3c2CCC(C)C3)cc1 (stereo not drawn) | – | 18.9 µM (active)
37 | Cc1cccc(C(=O)Nc2ccc(-c3nc4ncccc4o3)cc2C)c1 | -4.56% (inactive) | –
38 | COc1ccc(-n2nc(C(=O)NCCc3ccc(Cl)cc3)c3c4ccccc4n(C)c3c2=O)cc1Cl | -8.53% (inactive) | –
39 | O=C(Nc1ccc(F)cc1F)c1cnn(-c2ccc(F)cc2)c1-n1cccc1 | 1.78% (inactive) | –
40 | CCc1cnc2c(c1SCC(=O)N1CCC(C)CC1)c(=O)n(C)c(=O)n2C | -1.6% (inactive) | –
41 | COc1ccc(NS(=O)(=O)c2cc3c(cc2C)N(C(C)=O)CCO3)cc1 | -6.59% (inactive) | –
42 | Cc1ccc(NC(=O)CN2c3ccccc3S(=O)(=O)c3ccccc32)cc1F | 6.49% (inactive) | –
43 | CCc1ccc(C2CC(=O)c3c([nH]c(C(=O)OCc4ccc(C)cc4)c3C)C2)cc1 (stereo not drawn) | – | 10 µM (active)
44 | COc1cc(C(=O)NCCc2csc3nc(-c4ccccc4C)nn23)cc(OC)c1OC | 44.6% (inactive) | –
45 | COc1ccc(N2CC(C(=O)NCCS(=O)(=O)N3CCN(c4ccccc4)CC3)CC2=O)cc1 (stereo not drawn) | 5.34% (inactive) | –
46 | COc1ccc(/C=C/c2noc(-c3ccccc3O)n2)cc1OC | -88.6% (inactive) | –
47 | COc1cc(C)ccc1OCCSc1nc2ccc(NC(=O)c3ccc(C)cc3)cc2s1 | -8.04% (inactive) | –
48 | CCOC(=O)C1CCCN(C(=O)c2ccc3c(c2)sc2nc(-c4ccc(CC)cc4)cn23)C1 (stereo not drawn) | -68.5% (inactive) | –
